Measurements taken from PubChem BioAssay AID1159580 (chemical genetic matrix, 2015).
Out of some 5,500 compounds screened, about 2,000 (36%) were called active. Another 18% or so got no clear call; they are omitted. No stated cut-off is given here; in the data, active means normalized growth mostly below about 0.91 (no sharp cut-off); inconclusive means no clear call, values can overlap the other calls; inactive means mostly above about 0.92. This is one part of the list.

Test: chemical genetic growth profiling, strain panel (AID 1159580);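 further: tested at 20 µM; growth read once vehicle control cultures reached saturation at 30 °C; 1 = growth at the plate median or of vehicle wells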
Details: S. cerevisiae deletion strains, growth OD

Measured: normalized growth

CC(/C=N\O)=N/Nc1ccccc1
active: locus YKL190W, strain CNB1, stronger effect = lower value 0.887 | locus YLR039C, strain RIC1, stronger effect = lower value 0.324 | locus YLR262C, strain YPT6, stronger effect = lower value 0.253 | locus YML094W, strain GIM5, stronger effect = lower value 0.841 | locus YOL006C, strain TOP1, stronger effect = lower value 0.527
inactive: locus YAL013W, strain DEP1, stronger effect = lower value 0.969 | locus YBR229C, strain ROT2, stronger effect = lower value 0.938 | locus YDL101C, strain DUN1, stronger effect = lower value 1.01 | locus YDL134C, strain PPH21, stronger effect = lower value 0.975 | locus YDR150W, strain NUM1, stronger effect = lower value 0.932 | locus YEL061C, strain CIN8, stronger effect = lower value 0.953 | locus YGR078C, strain PAC10, stronger effect = lower value 0.961 | locus YHR030C, strain SLT2, stronger effect = lower value 0.774 | locus YHR087W, strain rtc3, stronger effect = lower value 0.916 | locus YJR043C, strain POL32, stronger effect = lower value 0.974 | locus YJR075W, strain HOC1, stronger effect = lower value 0.954 | locus YLR058C, strain SHM2 (second series), stronger effect = lower value 0.979 | locus YLR085C, strain ARP6, stronger effect = lower value 0.793 | locus YMR219W, strain ESC1, stronger effect = lower value 0.955 | locus YMR263W, strain SAP30, stronger effect = lower value 0.967 | locus YNL153C, strain GIM3, stronger effect = lower value 0.973 | locus YNL298W, strain CLA4 (second series), stronger effect = lower value 0.923 | locus YNL322C, strain KRE1, stronger effect = lower value 1.01 | locus YNR030W, strain Alg12, stronger effect = lower value 0.951 | locus YPL055C, strain LGE1, stronger effect = lower value 1.05 | locus YPL241C, strain CIN2, stronger effect = lower value 0.907 | locus YPR135W, strain CTF4, stronger effect = lower value 0.889
